HEK cytotox – Cytotoxic Profiling in HEK 293 Cell Line of Diverse Libraries Using Quantitative High-Throughput Screening; HEK 293 viability, ATP luminescence (CellTiter-Glo), 48-72 h; Potency, µM (titrated, usually from 115 µM), inactives show at the highest dose activity change, negative = cytotoxicity, most hits filed as inhibitors; 94,000 compounds, 6.6% hits; further: on the % scale 0 is the no-effect control and ±100 the full control effect; nearly all actives have a fitted effect of over 60% in size
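Viability of HEK 293 cells, plated at 250 cells/well, was judged by cellular ATP after compound treatment for 48 or 72 hr. Luminescence was imaged 10 min after CellTiter-Glo addition at room temperature.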
hNpr1 antagonist – Natriuretic polypeptide receptor (hNpr1) antagonism - Primary qHTS; Potency, µM (series often up to 46.3 µM), inactives show top-dose activity change, negative = inhibition, actives largely listed as inhibitors; AID 1347048, 2019; Atrial natriuretic peptide receptor 1 (Homo sapiens), P16066; HEK293 hNpr1 GloSensor cGMP, ANP-stimulated luminescence; 76,000 compounds, 1.6% hits; calls by dose curve; further: on the % scale 0 is the no-effect control and ±100 the full control effect; nearly all actives have a fitted effect of over 60% in size
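Compound pre-incubated 30 min at room temperature on GloSensor-loaded HEK293 cells stably carrying hNpr1 and the pGS-40F cGMP biosensor. Stimulation uses hNppA at 0.1 nM final; luminescence is taken at baseline and 20 min post-agonist.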
FLuc inh-1 – Firefly luciferase inhibition profiling of diverse chemical library using quantitative high-throughput screening | Potency, µM (series often up to 115 µM), most hits filed as inhibitors | Luciferin 4-monooxygenase (Photinus pyralis), P08659 | 76,000 compounds, 2.5% hits | purified P. pyralis luciferase, luminescence, biochemical; further: on the % scale 0 is the no-effect control and ±100 the full control effect; nearly all actives have a fitted effect of over 65% in size
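Luminescence read by CCD imager after adding enzyme (10nM final) to wells holding compound, titrated in qHTS. Substrates 10uM each D-luciferin and ATP; buffer 50mM Tris acetate pH 7.5, 10mM Mg acetate, Tween-20, BSA.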
3T3 cytotox – Cytotoxic Profiling in NIH 3T3 Cell Line of Diverse Libraries Using Quantitative High-Throughput Screening. NIH 3T3 viability, CellTiter-Glo ATP luminescence, 48-72 h. Potency, µM (highest dose often 96.7 µM), for inactives: top-dose activity change, negative = cytotoxicity, most hits filed as inhibitors. 94,000 compounds, 4.3% hits; further: on the % scale 0 is the no-effect control and ±100 the full control effect; nearly all actives have a fitted effect of over 55% in size
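Viability of NIH 3T3 cells after 48 or 72 hr compound treatment at 37 °C was assessed by CellTiter-Glo, with luminescence imaged following a 10 min room-temperature step.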
FLuc SDR -ATP – Firefly luciferase (FLuc-C-HiBiT) SDR gain of signal screen - without ATP. shares compounds with FLuc inh-1. Potency, µM (titrated, usually from 32.7 µM), for inactives: at the highest dose activation (signal gain), hits mostly activators. Purified FLuc-C-HiBiT, Nano-Glo HiBiT luminescence, no ATP. 1,300 compounds, 7.8% hits; further: nearly all actives have a fitted effect of over 55% in size
FLuc SDR ATP – Firefly luciferase (FLuc-C-HiBiT) SDR gain of signal screen - plus ATP; shares compounds with FLuc inh-1; purified FLuc-C-HiBiT + ATP, HiBiT complementation luminescence; Potency, µM (highest dose often 32.7 µM), for the others: top-dose activation (gain of signal), usual class: activators; 1,300 compounds, 8.7% hits; AID 1963319, 2024;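 further: signal reports ligand binding via conformational change of the enzyme rather than luciferase catalysis; % of control where 0% means no effect; nearly all actives have a fitted effect of over 55% in size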
FLuc inh-2 – Firefly luciferase (FLuc-C-HiBiT) enzymatic inhibition screen - Functional assay; shares compounds with FLuc inh-1; AID 1963320, 2024; 1,300 compounds, 42% hits; purified FLuc-C-HiBiT enzyme, luciferin luminescence; Potency, µM (doses to about 32.7 µM), for the others: top-dose activity change, negative = inhibition, most hits filed as inhibitors; further: on the % scale 0 is the no-effect control and ±100 the full control effect; nearly all actives have a fitted effect of over 70% in size
* marks the source's active call; other numbers are inactive results; i = inactive; ? = inconclusive; . = not tested or not shown; [ ] = another dose, or the depositor's remark. Hits are enriched below; roughly 11% of the tested compounds scored in any of these assays. Unless noted, the call rests on the fitted dose curve; in most records, active means well fitted curve in the direction sought with a large enough effect; inconclusive means small, poorly fitted or top-dose-only effect, or another doubt; inactive means no such curve, though single readings can be large; an effect the other way counts as inactive or inconclusive. Potency means the concentration at half of the fitted maximal effect.

SMILES	HEK cytotox	hNpr1 antagonist	FLuc inh-1	3T3 cytotox	FLuc SDR -ATP	FLuc SDR ATP	FLuc inh-2
CCS(=O)(=O)Nc1ccc(C)n(CC(=O)NCc2cc(F)ccc2F)c1=O	6%	-1%	i	-6%	.	.	.
Cc1cnc(CC2CCCN(C(=O)NC(C)(C)C)C2)n1Cc1ccc(F)cc1 (stereo not given)	?	0%	i	-19%	.	.	.
CCOc1cc2sc(N3CCC(C(=O)Nc4ccc(C(C)C)cc4)CC3)nc2cc1Br	.	.	.	.	16%	?	7µM*
N#Cc1ccc(C(=O)Nc2ccccc2-c2nc3ccccc3s2)c(F)c1	.	.	.	.	14%	9%	2%
FC(F)(F)c1cc(-c2nc3ccccc3s2)cc(C(F)(F)F)c1	.	.	.	.	13%	12%	?
O=C(C1CCC1)N1CCC2(CC1)CC(Cc1nc(C3CC3)no1)CCO2 (stereo not given)	?	-17%	i	?	.	.	.
CN(C)c1ccc(CN2Cc3[nH]cnc3C[C@H]2c2nc(-c3ccncc3)no2)cc1	-26%[172 µM]	1%[70.6 µM]	i	?	.	.	.
Cc1cccn2c(=O)c(C(=O)NCCc3ccccc3)cnc12	.	.	.	.	?	?	7µM*
O=C(Nc1ccccc1)c1nc2c(o1)CCN(Cc1ccccn1)CC2	?	?	4µM*	?	26%[49.3 µM]	?	?
COc1cc(Cl)ccc1-c1cccc(CCOc2cnc3c(ccn3CC(=O)O)c2)c1	?	0%[70.6 µM]	i	?	.	.	.
Cc1ccc(NC(=O)CCc2c(C)nc3cc(-c4ccccc4)nn3c2C)cc1F	.	.	.	.	13%	?	?
COc1cccc(CNC(=O)C2CCc3nnc(-c4cccc(C(F)(F)F)c4)n32)c1 (stereo not given)	?	.	.	-23%	.	.	.
CN(Cc1cccnc1)C1CN(C(=O)c2cccn2C)C1	i	.	.	-1%	.	.	.
O=C(NCc1ccccc1F)c1ccc(-c2ccc(N3CCSCC3)nc2)cc1	?	-21%	?	-10%	.	.	.
COc1ccc(S(=O)(=O)N[C@H]2C[C@@H](c3nc(-c4ccc5c(c4)OCO5)no3)N(C)C2)cc1	?	?	i	?	.	.	.
COc1ccc(-c2cc3c(cn2)CN(Cc2cccnc2)CCN3)cc1F	?	?	5µM*	-14%[138 µM]	?	18%[49.3 µM]	14µM*
Cc1ccc(-n2ncc3c(N(C)Cc4ccccc4)ncnc32)cc1	.	.	.	.	?	?	1.6µM*
CC(=O)Nc1cccc(-c2csc(CN3CCCC(C)(NC(C)=O)C3)c2)c1 (stereo not given)	?	-1%[70.6 µM]	i	-14%[138 µM]	.	.	.
COc1ccccc1-c1ccc2ncc(Nc3cccc(O)c3)n2n1	?	1%[70.6 µM]	?	?	.	.	.
O=C(c1ccccc1F)N1CCn2c(nnc2-c2ccccc2)C1	-16%[172 µM]	0%[70.6 µM]	i	-22%[138 µM]	.	.	.
CCOc1ccccc1CNC(=O)CN1CC2CC(C1)[C@H]1CCCC(=O)N1C2 (stereo not given in full)	?	-19%	i	?	.	.	.
CCC1(O)CCC12CCN(C(=O)Cc1cccnc1)CC2 (stereo not given)	-6%	-1%	i	-19%	.	.	.
COc1ccc(-c2noc([C@@H]3Cc4nc[nH]c4CN3C(=O)Nc3ccc(Cl)cc3)n2)cc1	?	-25%	13µM*	?	13%	8%	-13%
COc1cccc(CC2(CO)CCCN(c3nnnn3-c3ccccc3)C2)c1 (stereo not given)	?	-7%	i	?	.	.	.
c1ccc(-c2cn3c(n2)CO[C@@H](CNCc2cccs2)C3)cc1	?	-20%[70.6 µM]	5.6µM*	-25%[138 µM]	13%[49.3 µM]	8%[49.3 µM]	?
SMILES	HEK cytotox	hNpr1 antagonist	FLuc inh-1	3T3 cytotox	FLuc SDR -ATP	FLuc SDR ATP	FLuc inh-2
COc1ccccc1Nc1ncc2c(n1)CN(C(=O)Cc1ccc3c(c1)OCO3)CCN2	?	-15%[70.6 µM]	i	-13%[138 µM]	.	.	.
CC(C)n1cnnc1CC1CCN(C(=O)Nc2ccc3c(c2)OCCO3)CC1	i	-15%	7.9µM*	3%	26%	?	9.9µM*
COc1cccc(-c2ncc3c(n2)OCCN(c2ccccc2)C3=O)c1	10µM*	8.9µM*	0.4µM*	8.9µM*	3.2µM*	?	1.8µM*
O=C(NCc1ccc(F)cc1)c1csc(N2CCN(c3ccccc3F)CC2)n1	-6%	-6%	i	-13%	.	.	.
CNc1ccc2cc(-c3nc4ccc(C(=O)O)cc4s3)ccc2c1	.	.	.	.	1.1µM*	0.014µM*	0.007µM*
COc1ccc(-c2cc3c(=O)n(CCNC(=O)c4cccc(N(C)C)c4)ccn3n2)cc1	?	-28%	3.5µM*	-12%	28%	?	?
O[C@@H]1C[C@@H](c2nc(-c3ccncc3)no2)N(C2CCCCC2)C1	-6%[172 µM]	6%[70.6 µM]	i	-4%[138 µM]	.	.	.
CN(C)c1ccc(NC(=O)c2ccc3c(c2)N(C)C2CCCCN2C3=O)cc1 (stereo not given)	?	-10%	2.8µM*	?	14%	17%	?
Cc1ccc(CN2CCCOCCNC(=O)[C@@H]3CCCC[C@@H]32)s1	?	3%	i	-27%	.	.	.
COc1ccccc1OC(C)C(=O)Nc1ccc(-c2nc3ccccc3s2)cc1 (stereo not given)	.	.	.	.	15%	13%	-10%
COCCCNC(=O)CC1CCCCN(Cc2ccccc2)C1=O (stereo not given)	-13%	1%	i	-19%	.	.	.
O=C(Nc1c(C(=O)O)oc2ccccc12)c1ccc(C(F)(F)F)cc1	.	.	.	.	15%	9%	9.9µM*
c1ccc2c(-c3nc4ccncc4[nH]3)c[nH]c2c1	?	-4%[70.6 µM]	?	?	.	.	.
Cc1noc(C)c1-c1cc2c(c(-c3cccc(O)c3)c1)C(=O)N(C)C2	?	-2%[70.6 µM]	i	-51%[138 µM]	.	.	.
Cc1cn2nc(C(=O)NCCc3ccccc3)cc2c(=O)[nH]1	-2%	-21%	10µM*	4%	?	?	?
COc1cccc(C(=O)Nc2ccc(-c3nc4ccccc4s3)cc2Cl)c1	.	.	.	.	14%	9%	-1%
COc1cccc([S+](=O)([O-])N2CCN(CCCn3nc4n(c3=O)CCCC4)CC2)c1	2%	.	.	-21%	.	.	.
CCC(O)c1cc2n(n1)CCN(c1nc(-c3ccccc3)nc3c1CCC3)C2 (stereo not given)	?	5%	i	?	.	.	.
COc1cccc(S(=O)(=O)N2CCC3(CC2)CC(OC)CCO3)c1 (stereo not given)	16%	-7%	i	3%	.	.	.

Source: PubChem BioAssay (National Center for Advancing Translational Sciences (NCATS))
